Data reported in PubChem BioAssay (NCI).
Compounds without any hit were thinned out: in the full panel of roughly 83,000, 20% have a hit.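 Negative percent growth values reflect cell death: -40 means 40% of the cells present at the start died, and -100 means all died.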 Calls of active or inactive are those of the source. How the source made its calls: active means growth percent below 10; inactive means the rest.

Legend:
Assay in all cases: NCI-60 one-dose screen, 48 h (100 = growth as untreated, 0 = no growth, -100 = all killed)
Conditions in all cases: 10 µM unless noted
HCT-15 colon = test system: HCT-15 colon
HT29 colon = test system: HT29 colon
SNB-75 CNS = test system: SNB-75 CNS
SNB-19 CNS = test system: SNB-19 CNS
U251 CNS = test system: U251 CNS
PC-3 prostate = test system: PC-3 prostate
SK-MEL-5 melanoma = test system: SK-MEL-5 melanoma
UACC-62 melanoma = test system: UACC-62 melanoma
LOX IMVI melanoma = test system: LOX IMVI melanoma
SK-MEL-28 melanoma = test system: SK-MEL-28 melanoma

Measured: growth

COc1ccc(NC(=O)CCCCCCNC(=O)C(O)(O)C(F)(F)F)cc1
inactive: HCT-15 colon 67.7% | HT29 colon 23.1% | SNB-75 CNS 60.2% | SNB-19 CNS 66.8% | U251 CNS 39.7% | PC-3 prostate 52.7% | SK-MEL-5 melanoma 17% | UACC-62 melanoma 17.4% | LOX IMVI melanoma 35.2% | SK-MEL-28 melanoma 40%

CCOC(=O)c1c(NCC(=O)Nc2cccc([N+](=O)[O-])c2)sc(C(C)=O)c1C
active: HCT-15 colon -6.35% | HT29 colon -35.3% | SNB-75 CNS -0.605% | SNB-19 CNS 9.51% | U251 CNS -13.2% | PC-3 prostate -14.5% | SK-MEL-5 melanoma -82.9% | UACC-62 melanoma -19.6% | LOX IMVI melanoma -38.1% | SK-MEL-28 melanoma 2.62%

CCOC(=O)c1c(N)c(C#N)cn1Cc1ccc(Cl)cc1Cl
inactive: HCT-15 colon 48.8% | HT29 colon 80.4% | SNB-75 CNS 47.3% | SNB-19 CNS 68.7% | U251 CNS 64.1% | PC-3 prostate 71.5% | SK-MEL-5 melanoma 78% | UACC-62 melanoma 59.8% | LOX IMVI melanoma 78.8% | SK-MEL-28 melanoma 92.6%

Cc1ccc(Nc2nc(SC(C)C)nc(-c3ccccc3)c2C#N)cc1
inactive: HCT-15 colon 95.1% | HT29 colon 101% | SNB-75 CNS 91.1% | SNB-19 CNS 97.1% | U251 CNS 103% | PC-3 prostate 99.9% | SK-MEL-5 melanoma 83.5% | UACC-62 melanoma 95.5% | LOX IMVI melanoma 96.4% | SK-MEL-28 melanoma 96.8%

CCOC(=O)c1c(NC(=O)c2cccc(C(F)(F)F)c2)sc2c3c(ccc12)OCN(C)C3
active: HCT-15 colon -70.9% | HT29 colon -11.8% | U251 CNS -79.4% | PC-3 prostate -42.5% | LOX IMVI melanoma -94.7% | SK-MEL-28 melanoma 9.77%
inactive: SNB-75 CNS 83.6% | SNB-19 CNS 49.6% | SK-MEL-5 melanoma 68.6% | UACC-62 melanoma 25.6%

CC1CC(=O)C2=C(C1)Nc1ccc(Br)cc1CC2c1c[nH]c2ccc(Br)cc12 (stereo not given)
active: SNB-75 CNS -7.47%
inactive: HCT-15 colon 27.1% | HT29 colon 11.1% | SNB-19 CNS 54.7% | U251 CNS 53.1% | PC-3 prostate 31.3% | SK-MEL-5 melanoma 66.1% | UACC-62 melanoma 42.1% | LOX IMVI melanoma 34.9% | SK-MEL-28 melanoma 57.2%

Cc1cc(=O)[nH]c(O)c1C#N
inactive: HCT-15 colon 103% | HT29 colon 110% | SNB-75 CNS 87% | SNB-19 CNS 101% | U251 CNS 100% | PC-3 prostate 97.1% | SK-MEL-5 melanoma 102% | UACC-62 melanoma 91.7% | LOX IMVI melanoma 95.1% | SK-MEL-28 melanoma 108%

C/C(=N\NC(=O)/C=C/CC(=O)O)c1nnn(-c2ccc([N+](=O)[O-])cc2)c1C
inactive: HCT-15 colon 105% | HT29 colon 106% | SNB-75 CNS 97.6% | SNB-19 CNS 98.3% | U251 CNS 100% | PC-3 prostate 94.7% | SK-MEL-5 melanoma 99.2% | UACC-62 melanoma 101% | LOX IMVI melanoma 101% | SK-MEL-28 melanoma 114%

O=C(/C=C/C=C/c1csc(Br)n1)NO
inactive: HCT-15 colon 94.5% | HT29 colon 94.5% | SNB-75 CNS 75.6% | SNB-19 CNS 94.4% | U251 CNS 98.6% | PC-3 prostate 84.8% | SK-MEL-5 melanoma 96% | UACC-62 melanoma 84.8% | SK-MEL-28 melanoma 102%
active: LOX IMVI melanoma -31.7%

Nc1nc(=O)n([C@H]2C[C@H](O)[C@@H](CO)O2)cc1C=O
inactive: HCT-15 colon 107% | HT29 colon 101% | SNB-75 CNS 122% | SNB-19 CNS 106% | U251 CNS 106% | PC-3 prostate 45% | SK-MEL-5 melanoma 101% | UACC-62 melanoma 106% | LOX IMVI melanoma 106% | SK-MEL-28 melanoma 108%

CC/C(=C(/c1ccc(Cl)cc1)c1ccc(OCCN)cc1)c1ccccc1
inactive: HCT-15 colon 55.7% | HT29 colon 79.9% | SNB-75 CNS 110% | SNB-19 CNS 99.8% | U251 CNS 92.6% | PC-3 prostate 103% | SK-MEL-5 melanoma 99.1% | UACC-62 melanoma 107% | LOX IMVI melanoma 27.8% | SK-MEL-28 melanoma 108%

NCCNC(=O)c1cccc(COc2ccccc2NC(=O)c2cc(Br)c(Br)[nH]2)c1
inactive: HCT-15 colon 72.7% | HT29 colon 101% | SNB-75 CNS 94.1% | SNB-19 CNS 71.1% | U251 CNS 77.5% | PC-3 prostate 82.1% | SK-MEL-5 melanoma 98.9% | UACC-62 melanoma 96.8% | SK-MEL-28 melanoma 102%
active: LOX IMVI melanoma -30.8%
